Source: PubChem (National Center for Advancing Translational Sciences (NCATS))
ELG1 genotoxic = induces genotoxicity in HEK293T cells with luciferase-tagged ELG1; HEK293T ELG1-luciferase reporter, luminescence, 16 h; Potency, µM (titrated, usually from 46 µM), without a hit: at the highest dose activity change, positive = activation, usual class: activators; 1.3% of 330,000 active; AID 504466; also: % of control where 0% means no effect; nearly all actives have a fitted effect of over 60% in size
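Genotoxic stress is detected as increased luminescence from luciferase-tagged ELG1 in HEK293T cells, measured with ONE-Glo after a 16 hr treatment at 37 °C.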
Rab9 promoter act = Rab9 promoter activation. Huh7 Rab9 promoter-luciferase reporter, luminescence, 24 h. Potency, µM (highest dose often 9.22 µM), without a hit: top-dose activation, negative = inhibition, usual class: activators. 2.8% of 320,000 active. AID 485297; also: % of control where 0% means no effect; nearly all actives have a fitted effect of over 60% in size
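Luciferase signal after 10 min detection reagent at ambient indicates Rab9 promoter upregulation; stably transfected Huh7 cells were treated 24 h with compound in DMSO at 37 °C, 5% CO2.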
NPC1 promoter act = activators of NPC1 promoter | Huh7 NPC1 promoter luciferase reporter, 24 h | Potency, µM (doses to about 9.22 µM), for the others: at the top dose activation, actives largely listed as activators | 2.4% of 320,000 active; also: % of control where 0% means no effect; nearly all actives have a fitted effect of over 60% in size
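Readout is luciferase luminescence, reflecting NPC1 promoter activation in stably transfected Huh7 cells after 24 h compound exposure at 37 °C in reduced-serum medium with 10% FBS.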
ELG1 repair inh = blocks ELG1-dependent DNA repair in HEK293T cells; Potency, µM (series often up to 46.1 µM), without a hit: at the highest dose activity change, negative = inhibition, actives largely listed as inhibitors; 2.3% of 330,000 active; AID 504467; HEK293T ELG1-luciferase reporter, luminescence, 16 h; DNA damage induced by 5-fluorouridine; also: % is scaled to controls: 0 for no effect and ±100 for the full control effect; nearly all actives have a fitted effect of over 55% in size
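DMSO vehicle served as the neutral condition. Each well held 2,000 cells given 5-fluorouridine plus compound; after 16 hr at 37 °C/5% CO2, ONE-Glo was added and luciferase measured 30 min later.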
FLuc modulator = firefly luciferase modulation, counter-screen for miR-21 project; Potency, µM (series often up to 57.5 µM), for inactives: at the highest dose activity change, negative = inhibition, actives largely listed as inhibitors; 6.9% of 360,000 active; P08659; purified FLuc, Km substrates, luminescence inhibition;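 also: plate controls were vehicle for no effect and reference inhibitor for full effect; nearly all actives have a fitted effect of over 55% in size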
Target sequence (P08659 whole entry, looked up): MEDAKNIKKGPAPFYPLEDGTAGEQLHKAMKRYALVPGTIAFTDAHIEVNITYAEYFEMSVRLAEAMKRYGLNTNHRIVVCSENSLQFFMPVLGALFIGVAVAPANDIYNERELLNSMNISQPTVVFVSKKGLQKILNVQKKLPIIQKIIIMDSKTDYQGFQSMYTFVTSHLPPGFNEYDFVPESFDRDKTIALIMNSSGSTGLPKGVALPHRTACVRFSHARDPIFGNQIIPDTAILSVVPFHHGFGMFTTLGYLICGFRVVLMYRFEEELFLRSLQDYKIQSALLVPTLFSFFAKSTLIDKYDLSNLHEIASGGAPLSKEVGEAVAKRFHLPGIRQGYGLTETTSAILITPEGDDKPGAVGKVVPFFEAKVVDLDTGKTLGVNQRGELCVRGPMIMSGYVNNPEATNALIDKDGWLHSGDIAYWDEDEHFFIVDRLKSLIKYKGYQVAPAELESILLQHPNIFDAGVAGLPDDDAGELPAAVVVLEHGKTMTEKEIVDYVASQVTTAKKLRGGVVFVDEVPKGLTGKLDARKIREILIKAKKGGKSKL
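Biochemical qHTS of compounds, final roughly 60 µM downward over six points, against 10 nM purified firefly luciferase using Km concentrations of substrates (10 uM D-luciferin, 10 uM ATP) in Tris acetate pH 7.5 buffer; luminescence output.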
SMN2 splice up = increases expression of the SMN2 splice variant | HEK293 SMN2-luciferase splicing reporter, luminescence, 30-36 h | Potency, µM (titrated, usually from 46.1 µM), without a hit: top-dose activity change, positive = activation, hits mostly activators | 2.8% of 210,000 active | AID 1458; also: % of control where 0% means no effect; nearly all actives have a fitted effect of over 55% in size
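HEK293 cells carry an SMN2 […]–luciferase reporter in which exon 7 inclusion puts luciferase in frame. Cells were plated 10-12 h before compound addition, then incubated 30-36 h at 37C. ONE-Glo luminescence was read; sodium butyrate at 4.5 mM final served as control.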
* marks the source's active call; other numbers are inactive results. Sampled rows, rich in hits. Any-hit rate of the full collection: about 9.3%. Calls follow the shape of the dose curve; as a rule, active = well fitted curve in the direction sought with a large enough effect; inconclusive = small, poorly fitted or top-dose-only effect, or another doubt; inactive = no such curve, though single readings can be large; an effect the other way counts as inactive or inconclusive. Potency is read from the fitted curve at half-maximal effect.

O=c1[nH]c2ccccc2cc1-c1nnn(-c2ccc(F)cc2)n1 was read as ELG1 genotoxic inconclusive, Rab9 promoter act 2.51µM*, NPC1 promoter act 3.55µM*, ELG1 repair inh inconclusive and FLuc modulator 1.9µM*.
COc1ccc(CNC(=O)CCCn2c(SCC#N)nc3cc4c(cc3c2=O)OCO4)cc1 was read as ELG1 genotoxic 4.9%, Rab9 promoter act -0.9%, NPC1 promoter act -0.2%, ELG1 repair inh 23.1µM*, FLuc modulator -0.3% and SMN2 splice up -21.8%.
`CCOC(=O)c1c(C=O)c(C)n(Cc2ccccc2)c1C` gave ELG1 genotoxic -1.6%, Rab9 promoter act 0.5%, NPC1 promoter act 0.0%, ELG1 repair inh -15.6%, FLuc modulator -0.2% and SMN2 splice up -13.0%.
COc1ccc(CCNC(=O)COc2ccc3c(C)cc(=O)oc3c2)cc1 was read as ELG1 genotoxic -2.6% and ELG1 repair inh 4.3%.
O=C(/C=C/c1cccc(F)c1)c1ccc(N2CCOCC2)cc1 was read as ELG1 genotoxic inconclusive, Rab9 promoter act inconclusive, NPC1 promoter act inconclusive, ELG1 repair inh inconclusive and FLuc modulator 1.07µM*.
CCCCc1ccc(NC(=S)NCC2CCCO2)cc1 (centres undefined) was read as ELG1 genotoxic 0.7%, Rab9 promoter act -0.1%, NPC1 promoter act 9.6%, ELG1 repair inh -29.1%, FLuc modulator inconclusive and SMN2 splice up -18.6%.
For Cc1csc(NC(=O)Cc2ccccc2Cl)n1 the results were ELG1 genotoxic inconclusive, Rab9 promoter act 5.01µM*, NPC1 promoter act inconclusive, ELG1 repair inh inconclusive and FLuc modulator 16.9µM*.
`CCc1nc(C#N)c(N2CCOCC2)o1` gave ELG1 genotoxic 0.0%, Rab9 promoter act -11.8%, NPC1 promoter act 1.0%, ELG1 repair inh inconclusive, FLuc modulator -7.3% and SMN2 splice up -6.0%.
`O=C(Nc1cc([N+](=O)[O-])ccc1O)c1ccc2c(c1)C(=O)N(Cc1ccco1)C2=O` gave ELG1 genotoxic 3.4%, Rab9 promoter act 3.98µM*, NPC1 promoter act 3.98µM*, ELG1 repair inh inconclusive and FLuc modulator inconclusive.
CN(C)c1ccc(/C=N/NC(=O)c2ccc3c(c2)OCCO3)cc1 was read as ELG1 genotoxic inconclusive, Rab9 promoter act inconclusive, NPC1 promoter act inconclusive, ELG1 repair inh inconclusive and FLuc modulator 4.78µM*.
For Cc1noc(C)c1C(=O)Nc1sc(C)c(-c2ccccc2)c1C#N the results were ELG1 genotoxic -25.7%, Rab9 promoter act -2.9%, NPC1 promoter act -0.7%, ELG1 repair inh -11.2%, FLuc modulator -2.3% and SMN2 splice up -117.0%.
`CCOC(=O)c1sc(NC(=O)CSc2n[nH]c(-c3ccncc3)n2)c(C#N)c1C` gave ELG1 genotoxic -13.0%, Rab9 promoter act -8.6%, NPC1 promoter act 0.7%, ELG1 repair inh 18.4µM* and FLuc modulator -0.2%.
COc1ccc(C2=CC(c3cccc(C)c3)n3nnnc3N2)cc1 (centres undefined) was read as FLuc modulator -7.9%.
Screening Cc1cccc(N2CCN(C(=O)c3ccc4nc(N5CCCCC5)sc4c3)CC2)c1C returned ELG1 genotoxic -4.1%, Rab9 promoter act -5.7%, NPC1 promoter act -4.5%, ELG1 repair inh 23.1µM* and FLuc modulator -15.5%.
O=C(Nc1ccccn1)c1ccc(C(=O)c2ccccc2)cc1 was read as ELG1 genotoxic 4.61µM*, Rab9 promoter act 2.51µM*, NPC1 promoter act 3.55µM*, ELG1 repair inh inconclusive and FLuc modulator 4.26µM*.
`Cc1c(Cc2ccccc2)c(=O)n2c([nH]c3ccccc32)c1C#N` gave ELG1 genotoxic -17.6%, Rab9 promoter act -0.1%, NPC1 promoter act 1.6%, ELG1 repair inh 2.31µM* and FLuc modulator 5.4%.
For NNc1ncnc2c1cnn2-c1ccccc1 the results were ELG1 genotoxic -8.5%, Rab9 promoter act 0.4%, NPC1 promoter act 9.7%, ELG1 repair inh -22.6%, FLuc modulator inconclusive and SMN2 splice up -10.7%.
`COc1ccc2c(c1)CCC/C2=N/OC(=O)c1ccccc1OC` gave ELG1 genotoxic -1.7%, Rab9 promoter act 0.6%, NPC1 promoter act -5.8%, ELG1 repair inh 6.1%, FLuc modulator 13.5µM* and SMN2 splice up -16.6%.
Screening O=C(N/N=C/c1ccc2c(c1)OCO2)c1ccc2c(c1)OCCO2 returned ELG1 genotoxic inconclusive, Rab9 promoter act inconclusive, NPC1 promoter act inconclusive, ELG1 repair inh inconclusive, FLuc modulator 1.9µM* and SMN2 splice up 11.2µM*.
Clc1ccc(CSc2nnc(NC3=NCCCCC3)s2)cc1 was read as ELG1 genotoxic 1.2%, Rab9 promoter act 5.2%, NPC1 promoter act -2.3%, ELG1 repair inh -15.4%, FLuc modulator -16.5% and SMN2 splice up -65.8%.
O=C(Nc1cccc(F)c1)c1ccc2c(c1)OCCO2 was read as ELG1 genotoxic inconclusive, Rab9 promoter act 3.16µM*, NPC1 promoter act inconclusive, ELG1 repair inh inconclusive and FLuc modulator 4.78µM*.
O=C(O)C1(P(=O)(c2ccccc2)c2ccccc2)CCCC1 was read as ELG1 genotoxic 6.3%, Rab9 promoter act 11.3%, NPC1 promoter act -4.2%, ELG1 repair inh inconclusive and FLuc modulator -0.9%.
`Cc1cc(S(=O)(=O)Nc2cccc(-c3ccc(N4CCOCC4)nn3)c2)c(C)cc1Cl` gave FLuc modulator 12µM*.
For CC(OC(=O)CCCCCN=C1NS(=O)(=O)c2ccccc21)C(=O)Nc1cc(Cl)cc(Cl)c1 (centres undefined) the results were ELG1 genotoxic 0.7%, Rab9 promoter act -2.1%, NPC1 promoter act -7.2%, ELG1 repair inh -16.5%, FLuc modulator 2.2% and SMN2 splice up 7.2%.
`Cc1ccc(C(=O)Nc2ccccc2C(=O)O)cc1NC(=O)COc1c(C)cccc1C` gave ELG1 genotoxic -3.1%, Rab9 promoter act -4.9%, NPC1 promoter act -2.6%, ELG1 repair inh 3.6%, FLuc modulator 13.5µM* and SMN2 splice up 12.9%.
Cc1ccc(/C=N/NC(=O)Cc2ccc(O)cc2)s1 was read as ELG1 genotoxic 12.6%, Rab9 promoter act 5.7%, NPC1 promoter act 15.2%, ELG1 repair inh 24.0% and FLuc modulator inconclusive.
`COCCN(C(=O)c1cccc(N2C(=O)CCC2=O)c1)c1nc(-c2ccc([N+](=O)[O-])cc2)cs1` gave ELG1 genotoxic -4.4%, Rab9 promoter act -6.9%, NPC1 promoter act -1.7%, ELG1 repair inh 5.8µM* and FLuc modulator -0.2%.
